“And” between values parts separate entries of the source, which are not always exact repeats. Identical values can stand only once. Records with an inconclusive call do not appear. The source made the active and inactive calls. Unless noted, the call rests on the fitted dose curve; in most records, active means well fitted curve in the direction sought with a large enough effect; inconclusive means small, poorly fitted or top-dose-only effect, or another doubt; inactive means no such curve, though single readings can be large; an effect the other way counts as inactive or inconclusive.

The values that follow come from PubChem BioAssay (NCATS).

Experiment [1] is described as follows: qHTS assay for small molecule agonists of retinoid X receptor alpha signaling (AID 588544; calls by dose curve). Conditions: HEK293T RXRa-UAS-bla, beta-lactamase reporter, 18 h; 530 nm emission.
Experiment [2] has as its target Retinoic acid receptor RXR-alpha (Homo sapiens) (UniProt P19793). Described as above.
Experiment [3] deals with Thyroid hormone receptor beta (Homo sapiens) (UniProt P10828). As to the kind of experiment: qHTS assay for small molecule agonists of thyroid hormone receptor beta signaling (AID 588545; calls by dose curve;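 further: 0% = DMSO only and 100% = 10 nM T3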). In outline:
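Beta-lactamase reporter activity under TR response element control is measured in HEK 293 cells after 18 hrs compound exposure. Signal is ratiometric CCF4 fluorescence, 460/530 nm.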
Background: Quantitative high-throughput screening tests each substance at several concentrations.

A short description of experiment [4]: qHTS assay for small molecule antagonists of retinoid X receptor alpha signaling (AID 588546; active means well fitted inhibition curve with a large enough effect in the signal ratio, with a control signal flat, not every such curve was filed as active; the % refers to the signal ratio;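 further: cells stimulated with 9-cis-retinoic acid as agonist; on the % scale 0 is the no-effect control and ±100 the full control effect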). As to conditions: HEK293T RXRa-UAS-bla, beta-lactamase ratio, antagonist mode; measured here: W530 green channel, cytotoxicity proxy. The procedure, abridged: (§1)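 Beta-lactamase reporter inhibition, read as CCF4 fluorescence ratio (ex 405, em 460/530 nm) after 2 h at RT. HEK293T UAS-bla cells, 2500/well, were stimulated with 9-cis-RA at 500 or 100 nM final alongside test compound for 18 h at 37 C.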

Experiment [5] deals with Retinoic acid receptor RXR-alpha (Homo sapiens) (UniProt P19793). The experiment is described as above. Conditions: HEK293T RXRa-UAS-bla, beta-lactamase ratio, antagonist mode. The procedure, abridged:
as §1

Experiment [6] concerns the target Thyroid hormone receptor beta (Homo sapiens) (UniProt P10828). As to the kind of experiment: qHTS assay for small molecule antagonists of thyroid hormone receptor beta signaling (AID 588547; active means well fitted inhibition curve with a large enough effect in the signal ratio, with a control signal flat, not every such curve was filed as active; the % refers to the signal ratio;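 further: cells stimulated with 0.4 nM T3 agonist during compound exposure; series mostly up to about 77 µM; on the % scale 0 is the no-effect control and ±100 the full control effect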). As to conditions: TR-UAS-bla HEK293, beta-lactamase ratio, antagonist mode, 18 h. In outline:
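TR-UAS-bla GripTite HEK293 cells in 2% charcoal/dextran FBS medium; compounds 0.59 nM to 92 uM with T3 at 0.4nM final, 18 h at 37 C. Beta-lactamase read by CCF4 fluorescence (460/530 nm); Hill fits gave IC50 and efficacy.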

For experiment [7], the target named is Voltage-gated inwardly rectifying potassium channel KCNH2 (Homo sapiens) (UniProt Q12809). As to the kind of experiment: qHTS Assay for Small Molecule Inhibitors of the Human hERG Channel Activity (AID 588834).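 Further: top concentration of the series differs between compounds; on the % scale 0 is the no-effect control and ±100 the full control effect; lower thallium flux fluorescence means stronger hERG block; nearly all actives have a fitted effect of over 50% in size.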 The procedure, abridged:
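Homogeneous FluxOR thallium flux assay using hERG-expressing U2OS cells (BacMam). Compound treatment about 10 minutes preceded stimulation; reduced fluorescence taken as channel block.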

In experiment [8] the target is Glutaminase kidney isoform, mitochondrial (Homo sapiens) (UniProt O94925). As to the kind of experiment: qHTS for Inhibitors of Glutaminase (GLS): LOPAC Validation (AID 624146).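 Further: glutamate product detected by oxidase and peroxidase coupled Amplex red fluorescence gain; series mostly up to about 46 µM; on the % scale 0 is the no-effect control and ±100 the full control effect; nearly all actives have a fitted effect of over 60% in size.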 The procedure, abridged: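 Glutamate formation by hKGA was monitored fluorometrically using coupled glutamate oxidase, HRP and Amplex Red. Substrate was added as 1 mM L-glutamine solution; incubation was 30 min at RT after an initial read.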
Glutaminase kidney isoform, mitochondrial (Homo sapiens), sequence (O94925 whole entry, looked up, canonical isoform): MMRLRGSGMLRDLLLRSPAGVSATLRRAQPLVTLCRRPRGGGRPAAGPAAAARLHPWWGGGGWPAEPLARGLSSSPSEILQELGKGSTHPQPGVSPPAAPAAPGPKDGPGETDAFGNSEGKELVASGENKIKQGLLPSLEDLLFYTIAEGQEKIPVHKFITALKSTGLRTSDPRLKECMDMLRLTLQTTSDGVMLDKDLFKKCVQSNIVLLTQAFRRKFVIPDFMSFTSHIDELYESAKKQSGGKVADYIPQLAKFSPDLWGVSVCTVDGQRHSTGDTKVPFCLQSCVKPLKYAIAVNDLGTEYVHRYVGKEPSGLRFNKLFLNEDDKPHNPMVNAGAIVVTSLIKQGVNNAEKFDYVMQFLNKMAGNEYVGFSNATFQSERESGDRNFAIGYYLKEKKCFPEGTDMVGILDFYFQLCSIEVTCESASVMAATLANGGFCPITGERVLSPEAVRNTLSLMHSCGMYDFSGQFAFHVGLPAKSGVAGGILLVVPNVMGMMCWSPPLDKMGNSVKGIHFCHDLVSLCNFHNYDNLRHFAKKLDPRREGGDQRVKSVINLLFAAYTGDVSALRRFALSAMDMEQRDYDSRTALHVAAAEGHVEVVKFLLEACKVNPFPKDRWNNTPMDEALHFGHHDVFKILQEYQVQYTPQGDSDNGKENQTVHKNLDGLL

Experiment [9] in a line: qHTS of Trypanosoma Brucei Inhibitors: LOPAC Validation (AID 624147). Further: 0% is about no effect. The procedure, abridged: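 Screened from lowest to highest concentration, compounds were pinned into TbPYK/substrate mixtures, and ADP (130 uM final) was added. Plates sat at room temperature for 45 min prior to Kinase-Glo Plus detection by luminescence.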
The target in experiment [10] is Glucagon-like peptide 1 receptor (Homo sapiens) (UniProt P43220). As to the kind of experiment: qHTS of GLP-1 Receptor Agonists: LOPAC Validation (AID 624148).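 Further: 0% is about no effect; higher luminescence signal means agonism.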 The procedure, abridged:
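HEK293 cells stably co-expressing GLP-1R and a cAMP-responsive luciferase reporter, plated 12 hours before compound, then incubated 4-6 hr at 37 deg C. Luminescence read 12 min after detection reagent.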

Experiment [11] can be described thus: qHTS of Nrf2 Activators: LOPAC Validation (AID 624149). Further: 0% is about no effect. The procedure, abridged: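 AREc32_Fluc cells, 1000/well, OPTI-MEM + 5% FBS, o/n 37 deg C 5% CO2; compound pin-transfer, 24 hr 37 deg C; Steady-Glo 30 min RT, luminescence read.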
Experiment [12] in a line: HTS Assay for Allosteric Antagonists of the Human D2 Dopamine Receptor: Hit Validation in HTRF (AID 624455). Further: on the % scale 0 is the no-effect control and ±100 the full control effect. In outline: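 HTRF read-out; cells stably expressing D1 receptor; hits scored for inhibition of D1-mediated response. Primary screen: calcium flux, force-coupled inducible Hek293 Trex D2 line, antagonism vs EC80 dopamine.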
A general note: In TR-FRET formats the signal depends on donor and acceptor labels being close together.

Experiment [13] addresses Peroxisome proliferator-activated receptor gamma (Homo sapiens) (UniProt P37231). As to the kind of experiment: qHTS assay for small molecule antagonists of peroxisome proliferator-activated receptor gamma signaling (AID 588537; active means well fitted inhibition curve with a large enough effect in the signal ratio, with a control signal flat, not every such curve was filed as active; the % refers to the signal ratio;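 further: reporter cells co-stimulated with 50 nM rosiglitazone agonist during compound treatment; % of control where 0% means no effect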). In outline:
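Read-out: CCF4 fluorescence (ex 405, em 460/530 nm) after 2 h at RT. Cells were HEK293 carrying a UAS-bla reporter and treated 16 h at 37 C with compound plus rosiglitazone (50 nM final). Normalized to rosiglitazone and DMSO.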

Experiment [14] concerns the target Vitamin D3 receptor (Homo sapiens) (UniProt P11473). As to the kind of experiment: qHTS assay for small molecule antagonists of vitamin D receptor signaling (AID 588541; calls by dose curve;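 further: receptor activated by calcitriol during compound treatment; series mostly up to about 77 µM; on the % scale 0 is the no-effect control and ±100 the full control effect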). The procedure, abridged: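 VDR-UAS-bla HEK293T cells in 2% charcoal-stripped FBS were stimulated with 1-alpha,25-dihydroxyvitamin D3 (3 nM final) plus compound for 16 h at 37 C. The beta-lactamase CCF4 readout was normalized to 50 nM agonist and DMSO, and Hill fits gave IC50.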

Experiment [15] shares this target. As to the kind of experiment: qHTS assay for small molecule agonists of vitamin D receptor signaling (AID 588543; calls by dose curve;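 further: 0% = DMSO basal and 100% = reference agonist control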). The procedure, abridged: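 Measured: β-lactamase reporter activity (CCF4, 405 nm excitation, 460/530 nm emission) in HEK293T VDR-UAS-bla cells after 16 h compound exposure at 37 °C. Normalization against 50 nM 1α,25-dihydroxyvitamin D3 and DMSO; Hill-fit EC50.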

Experiment [16] addresses Luciferin 4-monooxygenase (Photinus pyralis) (UniProt P08659). As to the kind of experiment: Biochemical firefly luciferase enzyme assay for NPC (AID 624030). Further: nearly all actives have a fitted effect of over 70% in size. Further: potency means the concentration at half of the fitted maximal effect. The procedure, abridged:
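Purified P. pyralis luciferase at 10 nM in 50 mM Tris Acetate (final), luminescence read within 5 minutes of enzyme addition to compounds. Activity normalised to PTC124 versus DMSO; concentration-response curves classed by r2, magnitude and activity.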

Experiment [17] in a line: S16 Schwann cell viability assay (CellTiter-Glo assay) (AID 624031).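 Further: cellular ATP luminescence as a viability measure; series mostly up to about 58 µM; plate controls were DMSO-treated cells for no effect and cell-free wells for full effect; nearly all actives have a fitted effect of over 70% in size.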 In outline: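 This viability control uses native rat S16 Schwann cells grown in DMEM plus 10% FBS. After a 24 h compound treatment at 37 °C, CellTiter-Glo luminescence reports ATP content, scaled against DMSO-treated and cell-free wells.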
The nature of experiment [18]: S16 Schwann cell PMP22 intronic element firefly luciferase assay (AID 624032). Further: nearly all actives have a fitted effect of over 30% in size. Further: potency means the concentration at half of the fitted maximal effect. In outline: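 Rat S16 Schwann cells stably carrying firefly luciferase driven by a PMP22 intronic element, in 10% FBS, treated 24 h at 37 C. ONE-Glo luminescence normalized to PTC124 control and DMSO (0%); curves classed by r2, magnitude and activity.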

Retinoic acid receptor RXR-alpha (Homo sapiens), sequence (P19793 whole entry, looked up): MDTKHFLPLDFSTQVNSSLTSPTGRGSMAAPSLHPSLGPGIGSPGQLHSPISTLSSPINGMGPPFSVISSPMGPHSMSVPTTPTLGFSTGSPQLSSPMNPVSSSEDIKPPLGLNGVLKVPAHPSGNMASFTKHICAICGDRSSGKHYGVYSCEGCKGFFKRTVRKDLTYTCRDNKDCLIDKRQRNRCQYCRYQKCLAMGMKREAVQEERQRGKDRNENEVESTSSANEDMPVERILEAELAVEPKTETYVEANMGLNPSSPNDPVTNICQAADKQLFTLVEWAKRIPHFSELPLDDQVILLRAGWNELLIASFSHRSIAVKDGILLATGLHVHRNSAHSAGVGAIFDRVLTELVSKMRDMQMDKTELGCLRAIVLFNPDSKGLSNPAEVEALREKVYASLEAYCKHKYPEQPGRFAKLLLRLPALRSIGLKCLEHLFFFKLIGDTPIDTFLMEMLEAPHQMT
Glucagon-like peptide 1 receptor (Homo sapiens), sequence (P43220 whole entry, looked up): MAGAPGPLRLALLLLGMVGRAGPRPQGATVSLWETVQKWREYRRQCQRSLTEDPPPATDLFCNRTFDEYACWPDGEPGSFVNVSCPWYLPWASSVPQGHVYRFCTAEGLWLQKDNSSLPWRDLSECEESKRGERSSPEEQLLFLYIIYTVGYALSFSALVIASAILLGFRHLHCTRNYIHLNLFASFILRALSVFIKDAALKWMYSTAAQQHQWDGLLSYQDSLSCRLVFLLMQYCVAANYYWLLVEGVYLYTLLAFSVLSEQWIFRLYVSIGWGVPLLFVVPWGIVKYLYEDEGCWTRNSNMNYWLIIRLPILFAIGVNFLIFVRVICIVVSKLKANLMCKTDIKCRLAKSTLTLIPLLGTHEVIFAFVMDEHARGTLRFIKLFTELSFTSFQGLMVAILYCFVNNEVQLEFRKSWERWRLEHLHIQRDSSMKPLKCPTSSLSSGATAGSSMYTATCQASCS
Voltage-gated inwardly rectifying potassium channel KCNH2 (Homo sapiens), sequence (Q12809 whole entry, looked up): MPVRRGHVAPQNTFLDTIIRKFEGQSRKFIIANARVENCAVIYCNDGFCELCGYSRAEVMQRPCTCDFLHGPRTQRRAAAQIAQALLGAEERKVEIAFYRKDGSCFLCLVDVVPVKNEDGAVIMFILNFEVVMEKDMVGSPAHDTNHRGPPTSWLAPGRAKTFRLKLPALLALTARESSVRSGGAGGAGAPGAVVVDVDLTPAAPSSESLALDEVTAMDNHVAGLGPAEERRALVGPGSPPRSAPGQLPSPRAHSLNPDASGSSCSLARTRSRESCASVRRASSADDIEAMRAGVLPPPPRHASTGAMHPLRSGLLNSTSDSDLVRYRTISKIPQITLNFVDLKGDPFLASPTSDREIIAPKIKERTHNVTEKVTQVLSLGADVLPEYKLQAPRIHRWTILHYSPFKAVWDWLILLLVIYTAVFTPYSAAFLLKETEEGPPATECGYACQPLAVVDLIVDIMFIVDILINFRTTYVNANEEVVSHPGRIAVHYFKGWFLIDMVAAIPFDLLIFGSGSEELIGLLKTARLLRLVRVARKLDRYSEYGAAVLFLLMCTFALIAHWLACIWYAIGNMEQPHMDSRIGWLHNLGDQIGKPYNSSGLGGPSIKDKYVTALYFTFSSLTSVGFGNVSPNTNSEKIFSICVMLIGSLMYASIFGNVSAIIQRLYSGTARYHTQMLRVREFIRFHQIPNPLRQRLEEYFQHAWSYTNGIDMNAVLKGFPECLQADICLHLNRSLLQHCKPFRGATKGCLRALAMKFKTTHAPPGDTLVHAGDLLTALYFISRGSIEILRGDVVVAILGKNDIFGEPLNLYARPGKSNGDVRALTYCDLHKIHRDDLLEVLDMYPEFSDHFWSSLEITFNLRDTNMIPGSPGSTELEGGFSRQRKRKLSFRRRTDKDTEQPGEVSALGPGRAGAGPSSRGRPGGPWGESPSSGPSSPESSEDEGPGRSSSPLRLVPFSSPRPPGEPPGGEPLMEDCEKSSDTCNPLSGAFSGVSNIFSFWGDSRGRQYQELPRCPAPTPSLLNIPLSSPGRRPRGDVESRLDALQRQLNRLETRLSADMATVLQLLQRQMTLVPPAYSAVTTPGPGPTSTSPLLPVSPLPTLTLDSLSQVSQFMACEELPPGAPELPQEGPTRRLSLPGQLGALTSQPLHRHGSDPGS
Luciferin 4-monooxygenase (Photinus pyralis), sequence (P08659 whole entry, looked up): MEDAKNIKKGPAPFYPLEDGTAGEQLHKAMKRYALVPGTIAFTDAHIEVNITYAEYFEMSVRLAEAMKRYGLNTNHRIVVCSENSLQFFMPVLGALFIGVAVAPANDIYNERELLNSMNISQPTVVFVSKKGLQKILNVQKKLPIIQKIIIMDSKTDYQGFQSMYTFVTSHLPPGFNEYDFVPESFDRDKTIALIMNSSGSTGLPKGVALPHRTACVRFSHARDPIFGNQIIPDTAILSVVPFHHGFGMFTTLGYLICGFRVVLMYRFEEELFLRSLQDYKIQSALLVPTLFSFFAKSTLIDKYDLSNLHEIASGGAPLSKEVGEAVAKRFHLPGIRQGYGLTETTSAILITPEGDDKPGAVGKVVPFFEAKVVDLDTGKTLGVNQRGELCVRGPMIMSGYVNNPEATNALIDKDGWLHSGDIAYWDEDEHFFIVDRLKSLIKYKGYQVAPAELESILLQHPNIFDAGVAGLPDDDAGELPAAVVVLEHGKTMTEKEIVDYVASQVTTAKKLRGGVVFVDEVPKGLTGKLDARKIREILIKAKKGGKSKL
Thyroid hormone receptor beta (Homo sapiens), sequence (P10828 whole entry, looked up): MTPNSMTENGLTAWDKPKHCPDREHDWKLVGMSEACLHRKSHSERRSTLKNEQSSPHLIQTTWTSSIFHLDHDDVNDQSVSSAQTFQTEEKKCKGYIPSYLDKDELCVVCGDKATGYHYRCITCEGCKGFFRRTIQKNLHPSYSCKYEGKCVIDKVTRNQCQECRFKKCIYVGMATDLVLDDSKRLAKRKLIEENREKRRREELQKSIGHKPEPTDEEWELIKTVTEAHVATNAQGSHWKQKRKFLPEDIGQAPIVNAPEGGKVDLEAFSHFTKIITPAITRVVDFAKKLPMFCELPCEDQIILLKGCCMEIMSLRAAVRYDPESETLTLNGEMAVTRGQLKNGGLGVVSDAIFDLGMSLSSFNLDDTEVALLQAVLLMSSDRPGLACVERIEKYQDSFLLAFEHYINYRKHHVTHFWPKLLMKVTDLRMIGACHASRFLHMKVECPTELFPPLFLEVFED
Peroxisome proliferator-activated receptor gamma (Homo sapiens), sequence (P37231 whole entry, looked up): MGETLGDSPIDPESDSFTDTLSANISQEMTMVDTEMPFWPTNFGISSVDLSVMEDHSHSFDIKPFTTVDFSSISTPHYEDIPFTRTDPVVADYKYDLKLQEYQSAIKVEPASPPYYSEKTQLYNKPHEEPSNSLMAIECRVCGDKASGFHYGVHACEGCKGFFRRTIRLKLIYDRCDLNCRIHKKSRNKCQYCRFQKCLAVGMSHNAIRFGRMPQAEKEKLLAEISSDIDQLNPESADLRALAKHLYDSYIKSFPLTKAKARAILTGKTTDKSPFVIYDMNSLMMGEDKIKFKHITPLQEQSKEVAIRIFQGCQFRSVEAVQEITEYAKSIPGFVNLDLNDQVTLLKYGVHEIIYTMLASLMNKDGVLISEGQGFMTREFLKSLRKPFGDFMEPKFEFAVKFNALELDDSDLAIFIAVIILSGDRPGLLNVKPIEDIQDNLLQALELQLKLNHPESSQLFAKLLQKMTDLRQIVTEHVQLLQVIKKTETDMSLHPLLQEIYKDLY
Vitamin D3 receptor (Homo sapiens), sequence (P11473 whole entry, looked up): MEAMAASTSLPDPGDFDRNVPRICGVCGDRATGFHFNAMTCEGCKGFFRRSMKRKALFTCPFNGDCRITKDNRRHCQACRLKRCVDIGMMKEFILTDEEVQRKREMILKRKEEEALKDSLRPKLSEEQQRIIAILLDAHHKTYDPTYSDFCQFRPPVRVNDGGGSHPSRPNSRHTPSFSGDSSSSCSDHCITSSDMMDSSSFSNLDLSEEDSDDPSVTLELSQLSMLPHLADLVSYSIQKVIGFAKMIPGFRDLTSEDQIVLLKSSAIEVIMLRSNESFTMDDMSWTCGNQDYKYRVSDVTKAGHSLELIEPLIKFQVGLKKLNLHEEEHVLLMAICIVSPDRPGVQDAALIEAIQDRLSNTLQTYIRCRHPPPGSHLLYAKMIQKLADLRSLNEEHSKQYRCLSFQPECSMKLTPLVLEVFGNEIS

Consider `C[C@]12CC[C@@H]3c4ccc(O)cc4CC[C@H]3[C@@H]1CCC2=O`, for which the max response in [1] is 5.7%; in experiment [4], 4.88%; in [5] it was -13% (inactive). Also, the molecule was called inactive in experiment [2], in experiment [3], in [9], in experiment [10], in [11] and in [12]. Further, the activity change % (negative = inhibition) in [6] was 17.6% (inactive). Further, the Potency entry in experiment [7] and in [8] was “inactive” in each case.

Consider `CN(C)CCOC(C)(c1ccccc1)c1ccccn1` (stereo not drawn), for which the result in experiment [13], in [14], in [15], in experiment [2], in experiment [3] and in [9] was inactive. For the same molecule, the call in experiment [10], in [11] and in experiment [12] was inactive. Besides, the max response is 19.3% in experiment [1], 3.38% in experiment [4] and -25.1% (inactive) in experiment [5]. In addition, in experiment [6], the activity change % (negative = inhibition) is -6.28% (inactive). In addition, the Potency result in experiment [7] and in experiment [8] was “inactive” each time.

Turning to `CC1=C(/C=C/C(C)=C/C=C/C(C)=C/C(=O)O)C(C)(C)CCC1`, the molecule was classed as inactive in experiment [13], in experiment [14], in experiment [15], in [3], in [9] and in experiment [10]. In addition, the molecule was called inactive in [11] and in [12]. For the same molecule, in experiment [6], the activity change % (negative = inhibition) was 3.37% (inactive). Besides, in experiment [16], the Potency was 32.2 µM (active). Besides, the Potency result in experiment [17] and in experiment [18] was “inactive” each time.

For the molecule `O=C1c2c(O)cccc2Cc2cccc(O)c21`, the results for the max response in experiment [1], in [4] and in experiment [5] were -24.2%, -14.8% and 9.5% (inactive), respectively. The result in [2] and in experiment [3] was inactive. In addition, the activity change % (negative = inhibition) in experiment [6] was 3.09% (inactive). Moreover, the Potency result in experiment [7], in experiment [16], in [17] and in experiment [18] was “inactive” throughout.

Regarding `O=C(O)[C@H](O)c1ccccc1`, in [7], the Potency result was “inactive”.

Turning to `COc1ccccc1O`, the result in [13], in experiment [14], in [15], in experiment [2] and in experiment [3] was inactive. For the same molecule, the max response was -7.45% and -9.73% and 7.42% in experiment [1]; -10.5% and -8.87% and -4.21% in experiment [4]; 0.752% (inactive) and 5.31% (inactive) and 3.65% (inactive) in experiment [5]. In [6], the activity change % (negative = inhibition) was 8.27% (inactive) and 8.42% (inactive) and 1.01% (inactive). Also, the Potency entry in experiment [7], in experiment [16], in experiment [17] and in experiment [18] was “inactive” in each case.

On to `Cc1c(O)cccc1C(=O)N[C@@H](CSc1ccccc1)[C@H](O)CN1C[C@H]2CCCC[C@H]2C[C@H]1C(=O)NC(C)(C)C`, for which the result in [15] was inactive. Further, the Potency entry in experiment [7], in [16] and in experiment [17] was “inactive” throughout. In addition, the Potency in [18] is 8.09 µM (active).

As to `C[C@@H]1CC[C@@]2(OC1)O[C@H]1C[C@H]3[C@@H]4CC[C@H]5C[C@@H](O)CC[C@]5(C)[C@H]4CC(=O)[C@]3(C)[C@H]1[C@@H]2C`, in experiment [7], the Potency result is “inactive”.

For the molecule `Cc1cc2nc3c(=O)[nH]c(=O)nc-3n(C[C@H](O)[C@H](O)[C@H](O)CO)c2cc1C`, the activity change % (negative = inhibition) in experiment [6] was -25% (inactive).

As for `CC(O)COc1ccccc1` (stereo not drawn), the result in experiment [13], in [14], in experiment [15], in [2] and in [3] was inactive. In addition, the max response was -14.5% in [1], -7.54% in [4] and -2.29% (inactive) in experiment [5]. In addition, in [6], the activity change % (negative = inhibition) is -6.45% (inactive). Further, the Potency result in experiment [7], in [16], in experiment [17] and in [18] was “inactive” throughout.
